Results published in PubChem BioAssay.
Activity calls are given as the source filed them. The rule behind the calls is not given here.

Target: Pantothenate synthetase (Mycobacterium tuberculosis (strain ATCC 25618 / H37Rv)) (UniProt P9WIL5)
Assay: Recombinant Mtb pantothenate synthetase (PanC) inhibitors, coupled enzyme, confirmatory (AID 375);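 note: 0% = full reaction with vehicle and 100% = no enzyme background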
Conditions: coupled enzyme assay; at 10 µM, hits give high values

Pantothenate synthetase (Mycobacterium tuberculosis (strain ATCC 25618 / H37Rv)), sequence (P9WIL5 whole entry, looked up): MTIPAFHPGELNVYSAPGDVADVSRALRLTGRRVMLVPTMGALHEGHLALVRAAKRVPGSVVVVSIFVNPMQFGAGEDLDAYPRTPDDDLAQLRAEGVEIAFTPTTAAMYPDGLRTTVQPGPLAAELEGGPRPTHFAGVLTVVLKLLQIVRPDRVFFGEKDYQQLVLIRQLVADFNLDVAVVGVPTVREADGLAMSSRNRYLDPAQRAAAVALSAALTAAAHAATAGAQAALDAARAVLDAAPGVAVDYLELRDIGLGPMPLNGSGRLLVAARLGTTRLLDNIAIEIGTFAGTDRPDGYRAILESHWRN

SMILES	inhibition
COc1ccccc1C1(CC(=O)N2CCOCC2)CCOC(C(C)C)C1 (configuration not stated)	2% (inactive)
O=C(NC1CCCCC1)C(c1ccc(Cl)cc1)N(C(=O)c1cnccn1)c1ccc2c(c1)OCO2 (configuration not stated)	0% (inactive)
C[C@]12CC[C@@H]3c4ccc(O)cc4C(=O)C[C@H]3[C@@H]1CC[C@@H]2O	0% (inactive)
COc1ccccc1NC(=O)CSc1nnc(Cc2cccn2C)n1-c1ccc(F)cc1	0% (inactive)
CCc1nc(N[C@@H](Cc2c[nH]c3ccccc23)C(=O)O)c2oc3ccccc3c2n1	13% (inactive)
Cc1cccc(C)c1OCc1nnc2c3cnn(C)c3ncn12	0% (inactive)
O=C(CSc1nc2ccsc2c(=O)n1NC(=O)c1ccccc1)Nc1nccs1	0% (inactive)
CCCc1cc(=O)[nH]c(Nc2ccc(OC)c(Cl)c2)n1	3% (inactive)
COc1ccc(C(=O)Oc2c(CN3CCOCC3)cc(Cl)c3cccnc23)cc1OC	0% (inactive)
CN(CC(=O)Nc1sccc1C#N)C1CCCCC1	0% (inactive)
COc1ccc(-n2ncc3c(NCc4ccccn4)ncnc32)cc1	11% (inactive)
S=c1nc(C2CC2)[nH]c2ccccc12	0% (inactive)
CCOc1ccc2[nH]c(C)cc(=O)c2c1	0% (inactive)
Cc1ccc(C)c(S(=O)(=O)n2cnc3ccccc32)c1	0% (inactive)
COCCc1ccc(OCC(O)CNC(C)C)cc1 (configuration not stated)	6% (inactive)
Cc1csc(NC(=O)CCCSc2nc3ccccc3s2)n1	0% (inactive)
O=C(c1cnn2c(C(F)(F)F)cc(-c3ccco3)nc12)N1CCc2ccccc2C1	3% (inactive)
